Hits are enriched below; roughly 6.9% of the tested compounds scored in any of these assays.
HCV NS3h FP = HCV NS3 helicase inhibitors, primary screen, biochemical, fluorescence polarization, ChemBridge library; Hepatitis C virus NS3 helicase; NS3h Cy5-dT15 DNA binding; inhibition, % at 100 µM; actives 1.6% (n = 16,000); AID 687043, 2013;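 active means inhibition above the average over every tested compound plus 3 SD, cut at about 40% in these data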
Cy5 interf NS3h = Cy5 fluorescence quenchers or enhancers, artefact control for HCV NS3 helicase inhibitor project, biochemical, ChemBridge library, Cy5 readout. Cy5-dT15 DNA with NS3h, fluorescence interference; actives lie on both sides; signal over control mean, under 1 quenches. fluorescence interference ratio at 100 µM. actives 6% (n = 16,000). AID 720488, 2013;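 active means compound fluorescence over control fluorescence at most 0.8, a quencher, or at least a set upper limit, an enhancer; inactive means ratio between 0.8 and the set upper limit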
* hit, by the source's call.

What do the screens show for `CCN(CC)CCN1C(=O)C(O)=C(C(=O)/C=C/c2ccccc2)C1c1ccc(OC)cc1` (stereo not given)?
HCV NS3h FP: 26.0; Cy5 interf NS3h: 1.22*

What do the screens show for `O=C(CC1(O)C(=O)Nc2ccccc21)c1ccco1` (stereo not given)?
HCV NS3h FP: 6.8; Cy5 interf NS3h: 0.779*

How did COC(=O)c1ccccc1NC(=O)COc1ccc(Br)cc1 do in these assays?
HCV NS3h FP: 12.2; Cy5 interf NS3h: 0.959

Results for CCc1ccc(NC(=S)NC(=O)/C=C/c2ccccc2)cc1 ?
HCV NS3h FP: 48.9*; Cy5 interf NS3h: 0.898

What do the screens show for `COc1cc([N+](=O)[O-])ccc1N1C(=O)C2C3C=CC(C4CC34)C2C1=O` (stereo not given)?
HCV NS3h FP: 8.7; Cy5 interf NS3h: 0.749*

How did COC(=O)c1cc(C(=O)N2CCc3ccccc3C2)cc([N+](=O)[O-])c1 do in these assays?
HCV NS3h FP: 2.7; Cy5 interf NS3h: 0.998

How did Cc1ccc([N+](=O)[O-])cc1N1C(=O)C2C3C=CC(CC3)C2C1=O (stereo not given) do in these assays?
HCV NS3h FP: 17.9; Cy5 interf NS3h: 0.875

Results for COc1c(Cl)cc(C(=O)Nc2ccc3oc(-c4ccccc4)nc3c2)cc1Cl ?
HCV NS3h FP: -37.4; Cy5 interf NS3h: 1.1

Results for O=c1[nH]c(=O)n(-c2ccc(Br)cc2)c(O)c1C=C1C=CC=N1 ?
HCV NS3h FP: -2.1; Cy5 interf NS3h: 0.826

Results for CCOc1ccc(C(O)c2cnc(CC)n2C)cc1 (stereo not given) ?
HCV NS3h FP: -1.8; Cy5 interf NS3h: 0.984

Results for COC(=NS(=O)(=O)c1ccc(Cl)cc1)c1ccccc1 ?
HCV NS3h FP: 4.1; Cy5 interf NS3h: 1.03

Results for O=C1NC(=S)S/C1=C/c1ccc(OCc2cccc(C(=O)O)c2)cc1 ?
HCV NS3h FP: 46.1*; Cy5 interf NS3h: 0.917

Results for COC(=O)c1ccccc1NC(=S)NC(=O)c1ccco1 ?
HCV NS3h FP: -0.7; Cy5 interf NS3h: 1.03

How did CCC(=O)c1ccc(N2CCN(C(=O)c3cccc(F)c3F)CC2)c(F)c1 do in these assays?
HCV NS3h FP: 1.4; Cy5 interf NS3h: 1.08

What do the screens show for `Cc1ccc(NC(=O)C2CC(=O)N(c3ccc(Br)cc3)C2)cc1Cl` (stereo not given)?
HCV NS3h FP: 19.9; Cy5 interf NS3h: 1.01

How did Cc1cc(C)c(/C=N\O)c(C)c1/C=N\O do in these assays?
HCV NS3h FP: -0.6; Cy5 interf NS3h: 0.689*

Results for O=C(Nc1ccc(S(=O)(=O)N2CCCCCC2)cc1)C(F)(F)F ?
HCV NS3h FP: 14.0; Cy5 interf NS3h: 0.766*

What do the screens show for `C/C(=N\N=C1/c2ccccc2C(=O)C1C(=O)C(c1ccccc1)c1ccccc1)c1cccs1` (stereo not given)?
HCV NS3h FP: 4.0; Cy5 interf NS3h: 0.684*

What do the screens show for `CCc1ccc(C(=O)CC2(O)C(=O)Nc3ccccc32)cc1` (stereo not given)?
HCV NS3h FP: 0.3; Cy5 interf NS3h: 1.05

How did CCCCOc1ccc(NC(=O)CSc2nnc(-c3cccc(F)c3)n2-c2ccccc2)cc1 do in these assays?
HCV NS3h FP: 1.8; Cy5 interf NS3h: 1.13

How did COc1cc([N+](=O)[O-])ccc1N=S(C)C do in these assays?
HCV NS3h FP: -7.2; Cy5 interf NS3h: 0.929

How did CC(=O)Oc1ccc(/C=c2/sc3nc(-c4ccc(C(C)(C)C)cc4)nn3c2=O)cc1 do in these assays?
HCV NS3h FP: 7.9; Cy5 interf NS3h: 1.03

How did CCOc1ccc(C2NC(=O)NC(C)=C2C(=O)Nc2ccccc2OC)cc1 (stereo not given) do in these assays?
HCV NS3h FP: -1.7; Cy5 interf NS3h: 0.988

Results for C=CCc1ccccc1OCCOc1cccc(/C=C2/SC(=S)N(C)C2=O)c1 ?
HCV NS3h FP: 15.7; Cy5 interf NS3h: 1.24*

What do the screens show for `CC12CC3CC(C)(C1)CC(CNC(=O)COc1ccccc1)(C3)C2`?
HCV NS3h FP: 17.7; Cy5 interf NS3h: 0.699*

What do the screens show for `Cc1ccc(S(=O)(=O)N=C(Nc2ccc(C)c(Cl)c2)Nc2nc(C)cc(C)n2)cc1`?
HCV NS3h FP: 7.9; Cy5 interf NS3h: 1.03

What do the screens show for `COc1ccccc1C1(O)CC(c2ccc(C)cc2)NC(c2ccc(C)cc2)C1C` (stereo not given)?
HCV NS3h FP: -17.9; Cy5 interf NS3h: 0.978

Results for O=C(Nc1ccc(-c2nc3ncccc3o2)cc1)c1ccc(-c2cccc(Cl)c2)o1 ?
HCV NS3h FP: -44.1; Cy5 interf NS3h: 1.21*

What do the screens show for `Cn1c(-n2c(CCCN3C(=O)c4ccccc4C3=O)nc3ccccc3c2=O)nc2ccccc21`?
HCV NS3h FP: 11.5; Cy5 interf NS3h: 0.674*

What do the screens show for `NC(=O)C(F)(Cl)c1c(F)c(F)c(F)c(-c2ccccc2)c1-c1ccccc1` (stereo not given)?
HCV NS3h FP: 12.6; Cy5 interf NS3h: 0.909

Results for COc1ccc(C(=O)Nc2ccccc2)cc1NC(C)=O ?
HCV NS3h FP: 15.6; Cy5 interf NS3h: 1.04

What do the screens show for `Cc1ccccc1/C=N\N=C1\NC(=O)C(Cc2cccc([N+](=O)[O-])c2)S1` (stereo not given)?
HCV NS3h FP: 14.7; Cy5 interf NS3h: 1.35*

Results for O=C(O/N=C(\c1ccncc1)c1ccc([N+](=O)[O-])cc1)c1ccccc1F ?
HCV NS3h FP: 11.5; Cy5 interf NS3h: 0.988

How did CS(=O)(=O)c1ccc2nc(NC(=O)c3ccccc3)sc2c1 do in these assays?
HCV NS3h FP: 12.6; Cy5 interf NS3h: 1.13

Results for COc1ccc(S(=O)(=O)N(CC(=O)Nc2ccccc2C(F)(F)F)Cc2ccccc2)cc1OC ?
HCV NS3h FP: 14.2; Cy5 interf NS3h: 0.633*

How did COc1ccc(CNC(=O)c2cc(Cl)ccc2Cl)cc1 do in these assays?
HCV NS3h FP: -6.1; Cy5 interf NS3h: 1.08

What do the screens show for `CCOc1cc(C(=S)N2CCOCC2)cc(Br)c1O`?
HCV NS3h FP: 20.7; Cy5 interf NS3h: 0.721*

Results for Cc1ccc2cc(C3=C/C(=C/c4ccc([N+](=O)[O-])o4)C(=O)O3)ccc2c1 ?
HCV NS3h FP: 11.5; Cy5 interf NS3h: 0.773*

Results for CCOc1ccc(Cc2c(O)nc(N)[nH]c2=O)cc1 ?
HCV NS3h FP: 3.2; Cy5 interf NS3h: 0.949

Results for Cc1cc(C=Nc2ccccc2)c(O)s1 ?
HCV NS3h FP: 9.5; Cy5 interf NS3h: 0.927

What do the screens show for `O=C1S/C(=C/c2ccc(Cl)cc2Cl)C(=O)N1c1ccccc1`?
HCV NS3h FP: 2.9; Cy5 interf NS3h: 0.987

Results for CCN1C(=O)/C(=C\c2cc(Br)ccc2OCc2ccccc2)SC1=S ?
HCV NS3h FP: -0.3; Cy5 interf NS3h: 1.14

What do the screens show for `O=C(Nc1ccc(Nc2ccccc2)cc1)c1ccc([N+](=O)[O-])cc1`?
HCV NS3h FP: 17.2; Cy5 interf NS3h: 0.947

How did Cc1ccccc1OCCOc1ccc(/C=c2\sc3nc4ccccc4n3c2=O)cc1 do in these assays?
HCV NS3h FP: 12.9; Cy5 interf NS3h: 1.11

Results for NC(=O)C1CCN(C(=O)c2ccc([N+](=O)[O-])cc2)CC1 ?
HCV NS3h FP: 6.3; Cy5 interf NS3h: 1.05

How did CCOc1cc(C(=O)Nc2cccc(NC(C)=O)c2)cc(OCC)c1OCC do in these assays?
HCV NS3h FP: 5.6; Cy5 interf NS3h: 0.953

What do the screens show for `O=C(Nc1ccc(Oc2ccccc2)cc1)c1ccc([N+](=O)[O-])cc1`?
HCV NS3h FP: 2.5; Cy5 interf NS3h: 1.03

Results for CCOC(=O)c1ccc(N2C(=O)CC(=O)NC2=O)cc1 ?
HCV NS3h FP: -6.0; Cy5 interf NS3h: 1.19

What do the screens show for `O=C(/C=C/c1ccccc1)N1CCC(CN2C(=O)c3cccc4cccc(c34)C2=O)CC1`?
HCV NS3h FP: 12.9; Cy5 interf NS3h: 0.894

Results for O=C(/C=C/c1ccc(-c2ccc(Cl)cc2)o1)c1ccc([N+](=O)[O-])cc1 ?
HCV NS3h FP: 9.7; Cy5 interf NS3h: 1.01

Screening data: PubChem BioAssay, Milwaukee Institute for Drug Discovery
